Assay results published in PubChem BioAssay (NCI).
Compounds without any hit were thinned out: in the full panel of roughly 83,000, 20% have a hit.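 For each line, cells grew in 96-well plates with the test compound present at a single concentration for 48 hours.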 Calls of active or inactive are those of the source. The calls were made as follows: active = growth percent below 10; inactive = the rest.

How the values were obtained:
Experiment in all cases: NCI-60 one-dose screen, 48 h (100 = growth as untreated, 0 = no growth, -100 = all killed)
Settings in all cases: 10 µM unless noted
NCI-H23 lung = test system: NCI-H23 lung
NCI-H226 lung = test system: NCI-H226 lung
NCI-H322M lung = test system: NCI-H322M lung
HOP-62 NSCLC = test system: HOP-62 NSCLC
NCI-H460 lung = test system: NCI-H460 lung
HOP-92 NSCLC = test system: HOP-92 NSCLC
NCI-H522 lung = test system: NCI-H522 lung
A549/ATCC NSCLC = test system: A549/ATCC NSCLC
786-0 renal = test system: 786-0 renal
COLO 205 colon = test system: COLO 205 colon
DU-145 prostate = test system: DU-145 prostate
K-562 leukemia = test system: K-562 leukemia
MALME-3M melanoma = test system: MALME-3M melanoma
MDA-MB-231 breast = test system: MDA-MB-231 breast
RXF 393 renal = test system: RXF 393 renal
SF-268 CNS = test system: SF-268 CNS
SF-295 CNS = test system: SF-295 CNS
SF-539 CNS = test system: SF-539 CNS
UACC-257 melanoma = test system: UACC-257 melanoma
M14 melanoma = test system: M14 melanoma

Measured: growth

Oc1cc2ccccc2c(-c2c(O)c(O)cc3ccccc23)c1O
active: NCI-H460 lung 9.65% | HOP-92 NSCLC -22.5% | NCI-H522 lung 1.24% | SF-295 CNS -48%
inactive: NCI-H23 lung 41.5% | NCI-H226 lung 39.6% | NCI-H322M lung 47.9% | HOP-62 NSCLC 42.3% | A549/ATCC NSCLC 36.1% | 786-0 renal 50% | COLO 205 colon 58.1% | DU-145 prostate 47.3% | K-562 leukemia 43.8% | MALME-3M melanoma 75.4% | MDA-MB-231 breast 75.1% | RXF 393 renal 72.7% | SF-268 CNS 37.9% | SF-539 CNS 21.4% | UACC-257 melanoma 56.1% | M14 melanoma 25%

CCC(C)c1c(N)n(S(=O)(=O)c2ccc(C)cc2)oc1=O (stereo not given)
inactive: NCI-H23 lung 108% | NCI-H226 lung 111% | NCI-H322M lung 123% | HOP-62 NSCLC 112% | NCI-H460 lung 105% | HOP-92 NSCLC 105% | NCI-H522 lung 90.1% | A549/ATCC NSCLC 108% | 786-0 renal 119% | COLO 205 colon 124% | DU-145 prostate 115% | K-562 leukemia 130% | MALME-3M melanoma 135% | MDA-MB-231 breast 108% | RXF 393 renal 125% | SF-268 CNS 109% | SF-295 CNS 104% | SF-539 CNS 96.6% | UACC-257 melanoma 90.6% | M14 melanoma 105%

CC(c1ccccc1)N(C)C (stereo not given)
inactive: NCI-H23 lung 110% | NCI-H226 lung 95.3% | NCI-H322M lung 92.3% | HOP-62 NSCLC 87.9% | NCI-H460 lung 107% | HOP-92 NSCLC 111% | NCI-H522 lung 98% | A549/ATCC NSCLC 106% | 786-0 renal 104% | COLO 205 colon 103% | DU-145 prostate 119% | K-562 leukemia 28% | MALME-3M melanoma 141% | MDA-MB-231 breast 99.1% | RXF 393 renal 124% | SF-268 CNS 108% | SF-295 CNS 131% | SF-539 CNS 103% | UACC-257 melanoma 116% | M14 melanoma 92.1%

CCOc1ccccc1NC(=O)CCl
inactive: NCI-H23 lung 71.4% | NCI-H226 lung 86.3% | NCI-H322M lung 107% | HOP-62 NSCLC 99.8% | NCI-H460 lung 97.3% | HOP-92 NSCLC 103% | NCI-H522 lung 56.1% | A549/ATCC NSCLC 100% | 786-0 renal 108% | COLO 205 colon 104% | DU-145 prostate 105% | K-562 leukemia 86.8% | MALME-3M melanoma 92.2% | MDA-MB-231 breast 83.8% | RXF 393 renal 93.9% | SF-268 CNS 91.7% | SF-295 CNS 87.4% | SF-539 CNS 114% | UACC-257 melanoma 102% | M14 melanoma 79.1%

CCNC(=O)OCCc1c2ccccc2nc2ccccc12
inactive: NCI-H23 lung 111% | NCI-H226 lung 106% | NCI-H322M lung 108% | HOP-62 NSCLC 109% | NCI-H460 lung 108% | HOP-92 NSCLC 13.4% | NCI-H522 lung 94.3% | A549/ATCC NSCLC 101% | 786-0 renal 112% | COLO 205 colon 124% | DU-145 prostate 122% | K-562 leukemia 88.2% | MALME-3M melanoma 126% | MDA-MB-231 breast 119% | RXF 393 renal 97.4% | SF-268 CNS 109% | SF-295 CNS 127% | SF-539 CNS 109% | UACC-257 melanoma 112% | M14 melanoma 120%

CCOc1ccc(C(=O)O)cc1
inactive: NCI-H23 lung 97.6% | NCI-H226 lung 91.9% | NCI-H322M lung 108% | HOP-62 NSCLC 105% | NCI-H460 lung 103% | HOP-92 NSCLC 90.4% | NCI-H522 lung 101% | A549/ATCC NSCLC 108% | 786-0 renal 101% | COLO 205 colon 105% | DU-145 prostate 112% | K-562 leukemia 115% | MALME-3M melanoma 118% | MDA-MB-231 breast 112% | RXF 393 renal 105% | SF-268 CNS 110% | SF-295 CNS 94.6% | SF-539 CNS 106% | UACC-257 melanoma 104% | M14 melanoma 97.5%

Cc1cc(NC(=O)c2ccccc2)c(Cl)cc1N
inactive: NCI-H23 lung 98.6% | NCI-H226 lung 97.1% | NCI-H322M lung 97.7% | HOP-62 NSCLC 96.7% | NCI-H460 lung 99.9% | HOP-92 NSCLC 106% | NCI-H522 lung 79.5% | A549/ATCC NSCLC 99.4% | 786-0 renal 92.1% | COLO 205 colon 129% | DU-145 prostate 126% | K-562 leukemia 98.8% | MALME-3M melanoma 103% | MDA-MB-231 breast 96% | RXF 393 renal 124% | SF-268 CNS 114% | SF-295 CNS 94% | SF-539 CNS 95.5% | UACC-257 melanoma 100% | M14 melanoma 95.8%

COc1ccc(C2CCCCC2=O)cc1 (stereo not given)
inactive: NCI-H23 lung 108% | NCI-H226 lung 113% | NCI-H322M lung 113% | HOP-62 NSCLC 95.5% | NCI-H460 lung 108% | HOP-92 NSCLC 98.9% | NCI-H522 lung 106% | A549/ATCC NSCLC 104% | 786-0 renal 105% | COLO 205 colon 104% | DU-145 prostate 123% | K-562 leukemia 104% | MALME-3M melanoma 120% | MDA-MB-231 breast 120% | RXF 393 renal 110% | SF-268 CNS 116% | SF-295 CNS 100% | SF-539 CNS 102% | UACC-257 melanoma 106% | M14 melanoma 108%

CCNCC(C)(C)O
inactive: NCI-H23 lung 99.1% | NCI-H226 lung 105% | NCI-H322M lung 98% | HOP-62 NSCLC 100% | NCI-H460 lung 113% | HOP-92 NSCLC 84.4% | NCI-H522 lung 109% | A549/ATCC NSCLC 96.1% | 786-0 renal 103% | COLO 205 colon 113% | DU-145 prostate 118% | K-562 leukemia 111% | MALME-3M melanoma 100% | MDA-MB-231 breast 94.9% | RXF 393 renal 117% | SF-268 CNS 119% | SF-295 CNS 103% | SF-539 CNS 102% | UACC-257 melanoma 98.7% | M14 melanoma 95.5%
